# According to ChEMBL document CHEMBL1961873, “Compounds: GSK PKIS; Assays: Nanosyn kinase panel” (2012):
# Experiments:
# [1] = molecular target: T1, Inhibitor of nuclear factor kappa-B kinase subunit epsilon (Homo sapiens) (UniProt Q14164); conditions: at 1 µM;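 also: reported values are averaged percent inhibition figures against human IKKε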
# T1 sequence (whole entry): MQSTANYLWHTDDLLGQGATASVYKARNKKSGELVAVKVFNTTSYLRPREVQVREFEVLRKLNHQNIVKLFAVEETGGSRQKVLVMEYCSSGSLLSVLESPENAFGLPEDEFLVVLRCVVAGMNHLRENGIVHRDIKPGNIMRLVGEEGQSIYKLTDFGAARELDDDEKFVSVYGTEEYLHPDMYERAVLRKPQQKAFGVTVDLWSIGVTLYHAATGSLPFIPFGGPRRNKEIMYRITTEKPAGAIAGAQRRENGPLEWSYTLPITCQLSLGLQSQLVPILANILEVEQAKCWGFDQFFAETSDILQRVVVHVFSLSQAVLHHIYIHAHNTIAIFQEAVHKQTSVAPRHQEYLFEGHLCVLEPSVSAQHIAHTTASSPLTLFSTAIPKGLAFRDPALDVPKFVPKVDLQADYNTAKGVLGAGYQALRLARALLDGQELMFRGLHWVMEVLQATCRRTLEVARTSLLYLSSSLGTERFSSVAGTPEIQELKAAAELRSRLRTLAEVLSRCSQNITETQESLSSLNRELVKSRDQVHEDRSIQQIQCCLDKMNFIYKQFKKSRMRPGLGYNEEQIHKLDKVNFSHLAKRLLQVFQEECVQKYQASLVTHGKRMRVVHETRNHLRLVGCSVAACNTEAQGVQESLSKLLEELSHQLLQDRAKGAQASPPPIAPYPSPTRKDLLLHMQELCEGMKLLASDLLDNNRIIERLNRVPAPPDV
# [2] = molecular target: T2, Serine/threonine-protein kinase Nek1 (Homo sapiens) (UniProt Q96PY6); conditions: at 0.1 µM
# T2 sequence (whole entry): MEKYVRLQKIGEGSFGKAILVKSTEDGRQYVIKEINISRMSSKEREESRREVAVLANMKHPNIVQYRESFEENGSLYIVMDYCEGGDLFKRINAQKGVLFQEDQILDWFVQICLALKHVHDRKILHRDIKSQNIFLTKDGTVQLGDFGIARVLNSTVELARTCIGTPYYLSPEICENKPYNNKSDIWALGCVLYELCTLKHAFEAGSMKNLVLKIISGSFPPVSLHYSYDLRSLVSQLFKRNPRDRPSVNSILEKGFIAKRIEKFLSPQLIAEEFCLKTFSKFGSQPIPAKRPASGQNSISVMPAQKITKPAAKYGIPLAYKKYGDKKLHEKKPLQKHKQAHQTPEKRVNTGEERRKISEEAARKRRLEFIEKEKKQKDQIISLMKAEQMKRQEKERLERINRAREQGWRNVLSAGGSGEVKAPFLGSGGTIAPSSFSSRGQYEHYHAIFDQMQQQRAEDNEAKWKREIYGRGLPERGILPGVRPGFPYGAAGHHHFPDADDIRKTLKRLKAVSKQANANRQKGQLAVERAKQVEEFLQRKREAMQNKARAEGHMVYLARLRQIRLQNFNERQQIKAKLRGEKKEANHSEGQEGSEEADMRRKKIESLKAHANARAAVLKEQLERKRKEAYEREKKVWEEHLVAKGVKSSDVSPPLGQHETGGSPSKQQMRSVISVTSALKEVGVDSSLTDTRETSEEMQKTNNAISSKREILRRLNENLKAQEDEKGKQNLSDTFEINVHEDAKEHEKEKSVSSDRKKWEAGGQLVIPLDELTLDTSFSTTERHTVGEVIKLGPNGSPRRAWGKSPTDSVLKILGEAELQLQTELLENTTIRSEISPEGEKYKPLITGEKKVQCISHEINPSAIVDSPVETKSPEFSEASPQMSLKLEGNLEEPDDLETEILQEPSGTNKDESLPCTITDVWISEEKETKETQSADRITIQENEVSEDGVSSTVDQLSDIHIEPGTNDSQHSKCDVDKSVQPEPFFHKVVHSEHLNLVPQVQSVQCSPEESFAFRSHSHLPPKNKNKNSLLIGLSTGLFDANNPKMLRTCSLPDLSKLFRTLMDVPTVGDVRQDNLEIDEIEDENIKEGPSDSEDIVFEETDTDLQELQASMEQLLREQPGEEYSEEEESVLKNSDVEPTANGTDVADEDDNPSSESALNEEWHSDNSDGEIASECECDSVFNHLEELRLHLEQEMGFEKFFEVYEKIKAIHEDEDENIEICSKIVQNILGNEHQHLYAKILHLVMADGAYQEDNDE
# [3] = molecular target: T2, Serine/threonine-protein kinase Nek1 (Homo sapiens); conditions: at 1 µM
# [4] = molecular target: T3, Serine/threonine-protein kinase Nek2 (Homo sapiens) (UniProt P51955); conditions: at 0.1 µM
# T3 sequence (whole entry): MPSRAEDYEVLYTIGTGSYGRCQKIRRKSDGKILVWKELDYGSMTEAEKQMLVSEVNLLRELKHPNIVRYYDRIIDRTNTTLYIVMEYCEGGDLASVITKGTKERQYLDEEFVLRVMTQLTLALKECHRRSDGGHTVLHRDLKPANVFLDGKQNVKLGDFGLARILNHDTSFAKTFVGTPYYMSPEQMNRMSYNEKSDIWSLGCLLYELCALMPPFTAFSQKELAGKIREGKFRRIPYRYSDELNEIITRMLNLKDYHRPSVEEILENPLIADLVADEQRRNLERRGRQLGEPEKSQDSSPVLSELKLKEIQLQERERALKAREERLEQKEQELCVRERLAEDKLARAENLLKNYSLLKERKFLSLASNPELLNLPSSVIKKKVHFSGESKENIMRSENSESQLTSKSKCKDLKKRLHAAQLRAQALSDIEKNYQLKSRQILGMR
# [5] = molecular target: T3, Serine/threonine-protein kinase Nek2 (Homo sapiens); conditions: at 1 µM
# [6] = molecular target: Serine/threonine-protein kinase Nek6 (Homo sapiens) (UniProt Q9HC98); conditions: at 0.1 µM
# [7] = molecular target: Serine/threonine-protein kinase Nek6 (Homo sapiens) (UniProt Q9HC98); conditions: at 1 µM
# [8] = molecular target: Serine/threonine-protein kinase Nek7 (Homo sapiens) (UniProt Q8TDX7); conditions: at 0.1 µM
# [9] = molecular target: Serine/threonine-protein kinase Nek7 (Homo sapiens) (UniProt Q8TDX7); conditions: at 1 µM
# [10] = molecular target: T4, Serine/threonine-protein kinase Nek9 (Homo sapiens) (UniProt Q8TD19); conditions: at 0.1 µM;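 also: reported value is the mean percent inhibition of NEK9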
# T4 sequence (whole entry): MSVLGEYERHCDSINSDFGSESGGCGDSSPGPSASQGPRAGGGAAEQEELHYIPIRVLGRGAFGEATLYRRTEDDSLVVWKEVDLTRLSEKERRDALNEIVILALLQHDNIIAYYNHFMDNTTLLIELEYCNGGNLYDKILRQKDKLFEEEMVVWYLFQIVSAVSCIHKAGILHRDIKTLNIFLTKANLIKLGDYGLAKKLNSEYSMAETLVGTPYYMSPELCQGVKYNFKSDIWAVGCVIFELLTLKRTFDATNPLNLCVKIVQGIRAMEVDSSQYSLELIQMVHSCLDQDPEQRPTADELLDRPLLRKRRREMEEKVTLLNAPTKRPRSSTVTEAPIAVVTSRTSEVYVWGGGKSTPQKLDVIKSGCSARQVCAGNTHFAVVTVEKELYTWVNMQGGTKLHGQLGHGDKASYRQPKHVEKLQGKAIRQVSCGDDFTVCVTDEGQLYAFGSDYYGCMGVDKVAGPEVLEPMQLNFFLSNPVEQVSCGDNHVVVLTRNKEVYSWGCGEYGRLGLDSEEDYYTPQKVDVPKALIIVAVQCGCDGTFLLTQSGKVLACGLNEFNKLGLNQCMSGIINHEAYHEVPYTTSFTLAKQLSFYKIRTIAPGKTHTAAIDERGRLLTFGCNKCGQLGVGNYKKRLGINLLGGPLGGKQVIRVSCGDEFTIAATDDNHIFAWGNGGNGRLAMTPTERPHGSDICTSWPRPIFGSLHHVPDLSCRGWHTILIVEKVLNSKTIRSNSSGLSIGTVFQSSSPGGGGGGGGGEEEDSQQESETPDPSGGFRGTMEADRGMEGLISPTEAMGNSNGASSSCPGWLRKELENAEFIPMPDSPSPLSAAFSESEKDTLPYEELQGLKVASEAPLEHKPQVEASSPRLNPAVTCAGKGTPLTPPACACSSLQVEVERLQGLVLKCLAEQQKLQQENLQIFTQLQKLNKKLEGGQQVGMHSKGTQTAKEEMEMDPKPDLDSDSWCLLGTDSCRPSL
# Sequence of Serine/threonine-protein kinase Nek6 (Homo sapiens) (Q9HC98 whole entry): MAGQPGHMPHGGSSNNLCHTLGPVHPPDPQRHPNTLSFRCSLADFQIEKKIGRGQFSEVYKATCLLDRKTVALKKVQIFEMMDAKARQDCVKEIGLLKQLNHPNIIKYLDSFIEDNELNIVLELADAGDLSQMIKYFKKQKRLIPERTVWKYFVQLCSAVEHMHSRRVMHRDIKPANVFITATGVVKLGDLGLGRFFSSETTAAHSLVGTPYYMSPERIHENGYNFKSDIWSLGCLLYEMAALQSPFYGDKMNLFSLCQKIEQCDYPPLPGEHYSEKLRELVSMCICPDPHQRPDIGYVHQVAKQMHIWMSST
# Sequence of Serine/threonine-protein kinase Nek7 (Homo sapiens) (Q8TDX7 whole entry, looked up): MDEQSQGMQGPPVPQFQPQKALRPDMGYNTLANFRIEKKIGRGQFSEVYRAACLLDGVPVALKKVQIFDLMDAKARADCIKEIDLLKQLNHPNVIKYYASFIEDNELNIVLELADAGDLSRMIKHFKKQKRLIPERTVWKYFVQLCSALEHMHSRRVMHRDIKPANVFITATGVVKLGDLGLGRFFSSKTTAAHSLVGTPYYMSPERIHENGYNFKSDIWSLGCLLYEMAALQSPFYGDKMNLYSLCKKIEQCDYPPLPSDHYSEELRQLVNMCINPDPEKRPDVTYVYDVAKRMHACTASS
smiles,measurement,setting,value
Cc1ccc(C(=O)NC2CC2)cc1-c1ccc2[nH]ncc2c1,inhibition,[1],-3.47%
same,inhibition,[2],-0.31%
same,inhibition,[3],1.87%
same,inhibition,[4],-2.19%
same,inhibition,[5],0.98%
same,inhibition,[6],-3.09%
same,inhibition,[7],-3.72%
same,inhibition,[8],-7.62%
same,inhibition,[9],-4.5%
same,inhibition,[10],0.32%
